The record followed here is PubChem BioAssay (NCATS).

Inconclusive results are not listed. Activity calls are given as the source filed them. Calls come from the whole dose curve; tested in HEK293 reporter line.

Experiment [1] can be described thus: qHTS for Inhibitors of the Functional Ribonucleoprotein Complex (vRNP) of Lassa (LASV) Arenavirus: LASV Primary Screen - GLuc reporter signal (AID 1347082). Note: nearly all actives have a fitted effect of over 60% in size.
A short description of experiment [2]: qHTS for Inhibitors of the Functional Ribonucleoprotein Complex (vRNP) of Lassa (LASV) Arenavirus: Viability assay - alamar blue signal for LASV Primary Screen (AID 1347083). Note: nearly all actives have a fitted effect of over 80% in size.
Potency is the fitted concentration of half-maximal effect.

Turning to `Cc1ccc(-c2ncn(-c3ccc(Nc4nccc(-c5cccc(N6CCOCC6)c5)n4)cc3)n2)cn1`, the Potency result in experiment [1] is “inactive”. In addition, the Potency in experiment [2] is 485 nM (active).

As to `CC(=O)OCC(=O)[C@@]1(O)[C@H](C)C[C@H]2[C@@H]3C=C(C)C4=Cc5c(cnn5-c5ccccc5)C[C@]4(C)[C@@H]3[C@@H](O)C[C@@]21C`, the Potency entry in experiment [1] and in experiment [2] was “inactive” each time.

As for `CCC(=O)N[C@H]1CC[C@H](C(=O)N(C)c2ccc(-c3nc4ccccc4o3)cc2)C1`, the Potency in experiment [1] was 9680 nM (active); in experiment [2] it was 3430 nM (active).

Consider `N#C/C(=C1\SCC(c2ccccc2Cl)S1)n1ccnc1` (stereo not given), for which the Potency entry in experiment [1] and in experiment [2] was “inactive” each time.

With `O=c1cc(-c2ccccc2)oc2ccccc12`, the Potency result in experiment [1] and in experiment [2] was “inactive” each time.

In the case of `CN1Cc2cc(C(=O)N3CCC(C4CCNCC4)CC3)ccc2N[C@@H](CC(=O)O)C1=O`, the Potency entry in experiment [1] and in experiment [2] was “inactive” in each case.

Regarding `Cc1ccccc1C(C(=O)NC1CCCC1)N(C(=O)Cn1cnc2ccccc21)c1cccc(F)c1` (stereo not given), the Potency entry in experiment [1] and in experiment [2] was “inactive” in each case.

On to `N=C1N=C(N)c2cc3ccccc3cc21`, for which the Potency entry in experiment [1] and in experiment [2] was “inactive” each time.

For the molecule `CC(=O)N(C)C1(c2ccccc2)CCN(CCC[C@]2(c3ccc(Cl)c(Cl)c3)CCCN(C(=O)c3ccccc3)C2)CC1`, the Potency entry in experiment [1] and in experiment [2] was “inactive” in each case.

With `Nc1cc(C(F)(F)F)c(-c2cc(N3CCOCC3)nc(N3CCOCC3)n2)cn1`, the Potency in experiment [1] was 1930 nM (active); in experiment [2] it was 1220 nM (active).

As to `COc1cc(Nc2ncc(F)c(Nc3ccc4c(n3)NC(=O)C(C)(C)O4)n2)cc(OC)c1OC`, the Potency result in experiment [1] and in experiment [2] was “inactive” each time.

For `CCCCC/C(C=O)=C\c1ccccc1`, the Potency result in experiment [1] and in experiment [2] was “inactive” throughout.

Take `Cc1cccc(-c2nn(C(=S)Nc3ccccc3)cc2-c2ccnc3ccccc23)n1`: the Potency entry in experiment [1] and in experiment [2] was “inactive” each time.

For `C[C@@H](N)C(=O)O`, the Potency result in experiment [1] and in experiment [2] was “inactive” in each case.

As to `C[N+]1(C)C2CC(OC(=O)[C@H](CO)c3ccccc3)CC1C1OC12` (stereo not given in full), the Potency entry in experiment [1] and in experiment [2] was “inactive” in each case.

Regarding `Cc1cnc(Nc2ccc(F)cc2Cl)nc1-c1c[nH]c(C(=O)N[C@H](CO)c2cccc(Cl)c2)c1`, the results for the Potency in experiment [1] and in experiment [2] were 19300 nM (active) and 15300 nM (active), respectively.

For `CN(C)CC=CC(=O)Nc1cc2c(Nc3ccc(F)c(Cl)c3)ncnc2cc1O[C@H]1CCOC1`, the results for the Potency in experiment [1] and in experiment [2] were 13700 nM (active) and 24300 nM (active), respectively.

For the molecule `C=CC(=O)Nc1cc2c(Nc3ccc(F)c(Cl)c3)ncnc2cc1C#CC(C)(C)N1CCN(C)CC1`, the Potency result in experiment [1] and in experiment [2] was “inactive” each time.

Consider `O=C(O)[C@H](Cc1c[nH]c2ccccc12)N1C(=O)c2ccccc2C1=O`, for which the Potency result in experiment [1] and in experiment [2] was “inactive” throughout.

`COc1cc2c(cc1OC)[C@@H]1C(=O)c3ccc4c(c3O[C@@H]1CO2)C=CC(C)(C)O4`: the Potency was 153 nM (active) in experiment [1] and 1930 nM (active) in experiment [2].

On to `C[C@@H](O[C@H]1OCCN(Cc2n[nH]c(=O)[nH]2)[C@@H]1c1ccc(F)cc1)c1cc(C(F)(F)F)cc(C(F)(F)F)c1`, for which the Potency result in experiment [1] and in experiment [2] was “inactive” in each case.

Take `CC(C)(C)C(=O)Oc1ccc2c(c1)nc(NC(=O)c1cccc([N+](=O)[O-])c1)n2CCCO`: the Potency entry in experiment [1] and in experiment [2] was “inactive” in each case.

Consider `CC[C@@H]1C(=O)N(C)c2cnc(Nc3ccc(C(=O)NC4CCN(C)CC4)cc3OC)nc2N1C1CCCC1`, for which the results for the Potency in experiment [1] and in experiment [2] were 76.9 nM (active) and 48.5 nM (active), respectively.

For `CCN(CC)CCNC(=O)c1ccc(NC(C)=O)cc1`, the Potency result in experiment [1] and in experiment [2] was “inactive” in each case.

As to `Oc1c(I)cc(I)c2cccnc12`, the Potency entry in experiment [1] and in experiment [2] was “inactive” each time.

Take `Cc1c(CN2CCN(C(=O)C(C)C)CC2)sc2c(N3CCOCC3)nc(-c3cnc(N)nc3)nc12`: the Potency in experiment [1] was 273 nM (active); in experiment [2], 137 nM (active).

In the case of `Cc1cc(SCc2sc(-c3ccc(C(F)(F)F)cc3)nc2C)ccc1OCC(=O)O`, the Potency result in experiment [1] and in experiment [2] was “inactive” throughout.

For the molecule `O=C(O)c1ccccc1O`, the Potency entry in experiment [1] and in experiment [2] was “inactive” in each case.

As for `COc1cc(N2CCC(N3CCN(C)CC3)CC2)ccc1Nc1ncc(Cl)c(Nc2ccccc2S(=O)(=O)C(C)C)n1`, the Potency result in experiment [1] and in experiment [2] was “inactive” each time.

With `CCC(C)(Oc1ccc(C2(c3ccc(OC(C)(CC)C(=O)O)cc3)CCCCC2)cc1)C(=O)O` (stereo not given), the Potency result in experiment [1] and in experiment [2] was “inactive” throughout.

As for `Cc1ccc(C(N)=O)cc1Nc1nccc(-c2cn(C(C)C)c3cnccc23)n1`, the Potency was 24300 nM (active) in experiment [1] and 15300 nM (active) in experiment [2].

`CC(=O)Nc1sc2c(c1-c1nc3ccccc3s1)CNC2`: the Potency result in experiment [1] is “inactive”. For the same molecule, the Potency in experiment [2] was 5.4 nM (active).

For the molecule `CC(C)(C)c1cnc(CSc2cnc(NC(=O)C3CCNCC3)s2)o1`, the values for the Potency in experiment [1] and in experiment [2] were 6110 nM (active) and 968 nM (active), respectively.

In the case of `O=C(Nc1cc(Cl)cc2c1[nH]c1cnccc12)c1cccnc1`, the Potency in experiment [1] is 24300 nM (active); in experiment [2], 21700 nM (active).

`CN1C(=O)CC[C@H]1c1cccnc1`: the Potency result in experiment [1] and in experiment [2] was “inactive” throughout.

Take `CC(C)(C)c1cc(C(=O)O)c(NC(=O)Nc2ccc3[nH]ncc3c2)s1`: the Potency entry in experiment [1] and in experiment [2] was “inactive” each time.

For the molecule `NC(CO)(CO)CCc1ccc(Sc2cccc(OCc3ccccc3)c2)cc1Cl`, the Potency entry in experiment [1] and in experiment [2] was “inactive” each time.

As for `CCCN(CCC)c1c([N+](=O)[O-])cc(S(N)(=O)=O)cc1[N+](=O)[O-]`, the Potency entry in experiment [1] and in experiment [2] was “inactive” throughout.

On to `Oc1cccc(-c2nc(N3CCOCC3)c3oc4ncccc4c3n2)c1`, for which the Potency is 993 nM (active) in experiment [1] and 885 nM (active) in experiment [2].

For `S=C(NCc1ccc2c(c1)OCO2)N1CCN(c2ncnc3c2oc2ccccc23)CC1`, the Potency entry in experiment [1] and in experiment [2] was “inactive” in each case.
